The source of these data is paper PMC7862700, “An all-to-all approach to the identification of sequence-specific readers for epigenetic DNA modifications on cytosine”.

What all share (experiment): DAPPL (digital affinity profiling via proximity ligation, sequencing); 10 mM Tris-HCl pH 7.5, 50 mM NaCl, 1 mM DTT, 4% glycerol, room temperature, 30 min; GST-TFs on glutathione beads, 16-mer random dsDNA library, 0.1% formaldehyde crosslink after washing; high values mean tight binding
One experiment deals with T1, FLI1 (Homo sapiens, UniProt Q01543 1-452).
T1 sequence: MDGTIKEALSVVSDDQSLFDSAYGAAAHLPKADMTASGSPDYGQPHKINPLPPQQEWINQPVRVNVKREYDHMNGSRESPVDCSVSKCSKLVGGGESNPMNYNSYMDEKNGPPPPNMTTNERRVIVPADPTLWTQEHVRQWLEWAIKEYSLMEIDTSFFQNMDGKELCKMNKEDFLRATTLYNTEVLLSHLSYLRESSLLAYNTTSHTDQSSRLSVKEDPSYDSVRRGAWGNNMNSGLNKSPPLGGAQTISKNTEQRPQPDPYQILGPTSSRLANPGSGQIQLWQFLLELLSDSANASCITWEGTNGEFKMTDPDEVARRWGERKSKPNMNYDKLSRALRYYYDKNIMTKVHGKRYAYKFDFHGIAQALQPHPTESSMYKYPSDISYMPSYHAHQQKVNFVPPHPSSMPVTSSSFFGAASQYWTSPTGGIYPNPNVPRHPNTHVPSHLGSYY
The note with it: protein: recombinant; tags: N-terminal GST; dsDNA, one strand shown. The gist of the method:
(§1)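 Sequencing on an Illumina NextSeq500 followed washing, crosslinking with 0.1% formaldehyde, proximity ligation (BsaI/T4 ligase, 1 h, 37 °C) and PCR amplification of pools that had been incubated for 30 min at room temperature with 200 nmole of a random double-stranded 16-mer DNA library in Tris/NaCl/DTT/glycerol buffer. Each pool held DNA-barcoded human transcription factors, expressed in yeast as GST fusions and captured on glutathione beads, plus a tag-only sample. Binding signal is a hexamer's read frequency for a factor divided by its frequency in the tag-only sample.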

The next experiment has as its target T2, ELK1 (Homo sapiens, UniProt P19419 1-428).
T2 sequence: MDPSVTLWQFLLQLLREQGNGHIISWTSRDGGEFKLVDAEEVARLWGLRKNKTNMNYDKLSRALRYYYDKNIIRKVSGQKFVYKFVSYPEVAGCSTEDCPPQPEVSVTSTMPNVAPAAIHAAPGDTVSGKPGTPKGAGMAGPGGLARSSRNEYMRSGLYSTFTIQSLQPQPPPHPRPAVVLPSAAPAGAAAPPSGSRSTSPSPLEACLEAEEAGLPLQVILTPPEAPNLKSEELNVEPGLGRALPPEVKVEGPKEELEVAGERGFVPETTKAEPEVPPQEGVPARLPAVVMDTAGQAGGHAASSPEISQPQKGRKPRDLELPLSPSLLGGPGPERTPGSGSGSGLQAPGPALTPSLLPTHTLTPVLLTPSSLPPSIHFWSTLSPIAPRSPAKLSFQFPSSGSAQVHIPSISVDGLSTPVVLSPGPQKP
The note with it: protein: recombinant; tags: N-terminal GST; dsDNA, one strand shown. The essentials: as §1

Another experiment deals with T3, GABPA (Homo sapiens, UniProt Q06546 1-454).
T3 sequence: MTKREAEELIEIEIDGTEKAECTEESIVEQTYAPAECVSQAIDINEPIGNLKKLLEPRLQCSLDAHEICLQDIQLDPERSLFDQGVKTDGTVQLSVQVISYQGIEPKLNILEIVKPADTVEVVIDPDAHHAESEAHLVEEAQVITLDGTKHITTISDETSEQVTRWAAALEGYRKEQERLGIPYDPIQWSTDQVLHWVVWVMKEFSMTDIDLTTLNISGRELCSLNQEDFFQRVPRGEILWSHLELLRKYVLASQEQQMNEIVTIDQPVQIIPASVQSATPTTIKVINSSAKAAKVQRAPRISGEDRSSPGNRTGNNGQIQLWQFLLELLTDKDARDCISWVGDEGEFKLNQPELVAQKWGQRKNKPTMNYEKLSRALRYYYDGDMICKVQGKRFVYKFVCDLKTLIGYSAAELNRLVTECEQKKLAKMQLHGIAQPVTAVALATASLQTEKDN
The note with it: protein: recombinant; tags: N-terminal GST; dsDNA, one strand shown. The essentials: as §1

For the next experiment, the target named is T4, ERG (Homo sapiens, UniProt P11308 1-479).
T4 sequence: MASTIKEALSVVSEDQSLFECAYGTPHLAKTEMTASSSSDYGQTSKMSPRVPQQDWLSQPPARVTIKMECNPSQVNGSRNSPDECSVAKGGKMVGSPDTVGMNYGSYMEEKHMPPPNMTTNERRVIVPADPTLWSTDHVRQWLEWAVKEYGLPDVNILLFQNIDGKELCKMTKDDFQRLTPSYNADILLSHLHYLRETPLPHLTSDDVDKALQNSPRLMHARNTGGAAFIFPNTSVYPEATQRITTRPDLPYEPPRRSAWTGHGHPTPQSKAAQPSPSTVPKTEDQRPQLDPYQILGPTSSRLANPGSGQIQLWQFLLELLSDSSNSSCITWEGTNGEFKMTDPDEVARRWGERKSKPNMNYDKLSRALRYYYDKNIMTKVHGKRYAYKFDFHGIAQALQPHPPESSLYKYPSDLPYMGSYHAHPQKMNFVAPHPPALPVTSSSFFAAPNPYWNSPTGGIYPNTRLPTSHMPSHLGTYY
The note with it: protein: recombinant; tags: N-terminal GST; dsDNA, one strand shown. The essentials:
as §1

The next experiment addresses ELF1 (Homo sapiens, UniProt P32519 1-619). The note with it: protein: recombinant; tags: N-terminal GST; dsDNA, one strand shown. The gist of the method:
as §1

For a further experiment, the target named is T5, EHF (Homo sapiens, UniProt Q9NZC4 1-300).
T5 sequence: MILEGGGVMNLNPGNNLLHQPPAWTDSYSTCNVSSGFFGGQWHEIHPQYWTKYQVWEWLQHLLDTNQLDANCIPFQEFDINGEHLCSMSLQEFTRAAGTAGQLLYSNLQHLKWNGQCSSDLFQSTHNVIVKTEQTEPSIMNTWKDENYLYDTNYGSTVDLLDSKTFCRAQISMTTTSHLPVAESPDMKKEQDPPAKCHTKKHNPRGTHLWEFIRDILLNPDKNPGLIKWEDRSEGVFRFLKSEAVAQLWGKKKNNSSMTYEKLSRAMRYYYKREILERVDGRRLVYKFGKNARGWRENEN
The note with it: protein: recombinant; tags: N-terminal GST; dsDNA, one strand shown. The essentials:
as §1

The target of a further experiment is SPI1 (Homo sapiens, UniProt P17947 1-270). The note with it: protein: recombinant; tags: N-terminal GST; dsDNA, one strand shown. The essentials: as §1
The target in a further experiment is SPIB (Homo sapiens, UniProt Q01892 1-262). As to conditions: protein: recombinant; tags: N-terminal GST; dsDNA, one strand shown. The gist of the method:
as §1

The target of a further experiment is T6, ELK3 (Homo sapiens, UniProt P41970 1-407).
T6 sequence: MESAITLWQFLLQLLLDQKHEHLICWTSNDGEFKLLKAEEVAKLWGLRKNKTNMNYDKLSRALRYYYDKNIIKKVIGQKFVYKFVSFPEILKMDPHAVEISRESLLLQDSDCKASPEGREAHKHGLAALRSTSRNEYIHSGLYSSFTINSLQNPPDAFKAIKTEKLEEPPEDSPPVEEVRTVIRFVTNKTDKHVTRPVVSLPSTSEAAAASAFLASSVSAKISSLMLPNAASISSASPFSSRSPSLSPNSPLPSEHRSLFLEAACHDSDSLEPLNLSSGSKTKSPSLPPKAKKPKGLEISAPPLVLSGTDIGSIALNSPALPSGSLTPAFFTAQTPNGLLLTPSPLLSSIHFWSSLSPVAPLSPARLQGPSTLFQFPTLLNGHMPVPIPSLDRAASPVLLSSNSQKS
The note with it: protein: recombinant; tags: N-terminal GST; dsDNA, one strand shown. The essentials:
as §1

The target of the next experiment is T7, FEV (Homo sapiens, UniProt Q99581 1-238).
T7 sequence: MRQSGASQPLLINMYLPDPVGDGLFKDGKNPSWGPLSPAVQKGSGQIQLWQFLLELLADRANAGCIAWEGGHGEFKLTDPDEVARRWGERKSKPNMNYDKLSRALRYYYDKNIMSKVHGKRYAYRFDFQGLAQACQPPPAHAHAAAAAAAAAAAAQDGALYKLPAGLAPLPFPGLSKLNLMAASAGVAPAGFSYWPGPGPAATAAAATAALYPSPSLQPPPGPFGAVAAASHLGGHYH
The note with it: protein: recombinant; tags: N-terminal GST; dsDNA, one strand shown. The gist of the method: as §1

The next experiment deals with ETV5 (Homo sapiens, UniProt P41161 1-510). The note with it: protein: recombinant; tags: N-terminal GST; dsDNA, one strand shown. The essentials:
as §1

For the next experiment, the target named is HSF1 (Homo sapiens, UniProt Q00613 1-529). The note with it: protein: recombinant; tags: N-terminal GST; chain copies: 3; dsDNA, one strand shown. The essentials: as §1
Chain of HSF1 (Q00613 whole entry): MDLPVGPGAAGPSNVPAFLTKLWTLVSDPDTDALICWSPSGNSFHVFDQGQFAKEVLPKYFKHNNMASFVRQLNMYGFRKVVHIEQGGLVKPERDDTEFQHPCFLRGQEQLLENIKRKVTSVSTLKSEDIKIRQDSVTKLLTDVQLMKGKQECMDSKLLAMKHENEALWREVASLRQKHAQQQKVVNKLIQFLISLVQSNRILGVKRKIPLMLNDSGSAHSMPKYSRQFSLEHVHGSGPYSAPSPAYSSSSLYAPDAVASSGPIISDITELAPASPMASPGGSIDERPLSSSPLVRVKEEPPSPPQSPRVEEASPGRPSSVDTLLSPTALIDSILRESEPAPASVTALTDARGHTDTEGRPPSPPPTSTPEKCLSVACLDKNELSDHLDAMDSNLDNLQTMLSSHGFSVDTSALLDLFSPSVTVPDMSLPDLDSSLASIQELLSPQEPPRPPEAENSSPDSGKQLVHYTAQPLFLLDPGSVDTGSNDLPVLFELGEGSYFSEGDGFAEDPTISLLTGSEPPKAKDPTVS
The target of the next experiment is T8, SPIC (Homo sapiens, UniProt Q8N5J4 1-248).
T8 sequence: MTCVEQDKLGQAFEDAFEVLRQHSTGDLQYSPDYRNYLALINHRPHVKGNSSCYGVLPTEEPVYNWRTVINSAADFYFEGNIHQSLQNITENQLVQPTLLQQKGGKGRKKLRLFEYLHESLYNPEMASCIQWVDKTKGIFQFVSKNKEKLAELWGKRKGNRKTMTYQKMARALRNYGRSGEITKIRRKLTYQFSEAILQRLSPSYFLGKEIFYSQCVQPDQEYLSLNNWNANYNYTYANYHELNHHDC
The note with it: protein: recombinant; tags: N-terminal GST; dsDNA, one strand shown. The essentials: as §1

The next experiment has as its target ELF4 (Homo sapiens, UniProt Q99607 1-663). The note with it: protein: recombinant; tags: N-terminal GST; dsDNA, one strand shown. The essentials:
as §1

The next experiment concerns the target T9, ELK4 (Homo sapiens, UniProt P28324-2 1-405).
T9 sequence: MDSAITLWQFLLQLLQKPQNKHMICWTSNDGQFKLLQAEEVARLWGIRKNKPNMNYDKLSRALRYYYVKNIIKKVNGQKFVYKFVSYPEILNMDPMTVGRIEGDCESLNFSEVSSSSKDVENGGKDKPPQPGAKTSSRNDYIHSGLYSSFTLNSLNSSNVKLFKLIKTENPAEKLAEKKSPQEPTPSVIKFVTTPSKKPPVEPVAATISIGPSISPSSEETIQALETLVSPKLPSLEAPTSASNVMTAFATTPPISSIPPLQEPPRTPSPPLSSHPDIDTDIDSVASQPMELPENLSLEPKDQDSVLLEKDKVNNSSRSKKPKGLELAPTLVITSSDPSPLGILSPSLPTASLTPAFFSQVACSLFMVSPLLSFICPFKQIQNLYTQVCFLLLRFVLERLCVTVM
As to conditions: protein: recombinant; tags: N-terminal GST; dsDNA, one strand shown. The essentials: as §1

The next experiment addresses T10, ETV2 (Homo sapiens, UniProt O00321 1-342).
T10 sequence: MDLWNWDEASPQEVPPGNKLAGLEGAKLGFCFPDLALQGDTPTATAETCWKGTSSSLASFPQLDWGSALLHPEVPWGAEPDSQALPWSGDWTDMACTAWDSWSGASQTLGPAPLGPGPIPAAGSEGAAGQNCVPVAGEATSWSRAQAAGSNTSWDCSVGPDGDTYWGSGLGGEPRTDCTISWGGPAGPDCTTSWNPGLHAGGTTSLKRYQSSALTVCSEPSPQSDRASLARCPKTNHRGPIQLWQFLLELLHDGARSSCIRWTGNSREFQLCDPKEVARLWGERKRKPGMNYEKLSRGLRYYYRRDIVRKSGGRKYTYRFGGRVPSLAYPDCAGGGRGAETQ
As to conditions: protein: recombinant; tags: N-terminal GST; dsDNA, one strand shown. The essentials:
as §1

For the next experiment, the target named is T11, ELF3 (Homo sapiens, UniProt P78545 1-371).
T11 sequence: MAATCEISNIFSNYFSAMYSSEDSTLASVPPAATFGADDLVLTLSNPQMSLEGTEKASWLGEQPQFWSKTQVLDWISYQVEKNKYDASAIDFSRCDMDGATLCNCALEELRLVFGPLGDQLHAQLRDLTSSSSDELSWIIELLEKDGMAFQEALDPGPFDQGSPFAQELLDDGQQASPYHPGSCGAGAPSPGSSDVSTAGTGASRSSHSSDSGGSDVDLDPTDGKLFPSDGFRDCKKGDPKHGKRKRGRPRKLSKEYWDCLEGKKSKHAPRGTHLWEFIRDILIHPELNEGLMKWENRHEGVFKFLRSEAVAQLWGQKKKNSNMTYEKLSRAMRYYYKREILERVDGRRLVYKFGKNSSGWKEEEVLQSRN
The note with it: protein: recombinant; tags: N-terminal GST; dsDNA, one strand shown. The essentials:
as §1

For a further experiment, the target named is ETV1 (Homo sapiens, UniProt P50549 1-477). As to conditions: protein: recombinant; tags: N-terminal GST; dsDNA, one strand shown. The essentials:
as §1

Chain of ETV5 (P41161 whole entry): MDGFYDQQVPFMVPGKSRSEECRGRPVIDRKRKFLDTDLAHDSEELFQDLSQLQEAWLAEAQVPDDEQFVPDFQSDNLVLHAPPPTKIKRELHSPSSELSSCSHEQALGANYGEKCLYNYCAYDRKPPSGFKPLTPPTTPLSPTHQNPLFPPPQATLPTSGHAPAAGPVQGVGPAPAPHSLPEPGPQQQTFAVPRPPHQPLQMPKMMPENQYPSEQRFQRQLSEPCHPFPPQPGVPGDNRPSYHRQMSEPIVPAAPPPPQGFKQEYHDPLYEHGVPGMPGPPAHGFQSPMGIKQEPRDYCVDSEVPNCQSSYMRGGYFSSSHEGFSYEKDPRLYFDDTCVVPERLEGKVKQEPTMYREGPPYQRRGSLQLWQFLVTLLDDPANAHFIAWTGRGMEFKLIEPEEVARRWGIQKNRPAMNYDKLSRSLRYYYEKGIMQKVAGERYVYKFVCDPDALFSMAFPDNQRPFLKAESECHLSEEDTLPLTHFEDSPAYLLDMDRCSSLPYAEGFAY
Chain of ETV1 (P50549 whole entry): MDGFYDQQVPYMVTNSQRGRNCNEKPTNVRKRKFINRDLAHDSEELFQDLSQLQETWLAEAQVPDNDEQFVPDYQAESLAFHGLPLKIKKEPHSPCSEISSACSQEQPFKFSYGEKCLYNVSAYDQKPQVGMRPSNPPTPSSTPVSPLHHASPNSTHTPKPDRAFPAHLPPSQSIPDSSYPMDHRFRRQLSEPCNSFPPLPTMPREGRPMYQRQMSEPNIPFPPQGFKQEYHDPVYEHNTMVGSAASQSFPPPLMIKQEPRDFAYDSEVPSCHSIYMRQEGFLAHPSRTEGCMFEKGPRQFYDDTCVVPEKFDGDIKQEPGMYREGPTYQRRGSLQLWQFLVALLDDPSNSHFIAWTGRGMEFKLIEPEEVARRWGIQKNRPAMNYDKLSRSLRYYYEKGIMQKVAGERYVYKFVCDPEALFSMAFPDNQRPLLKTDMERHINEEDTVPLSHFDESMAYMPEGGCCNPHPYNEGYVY
Chain of SPIB (Q01892 whole entry): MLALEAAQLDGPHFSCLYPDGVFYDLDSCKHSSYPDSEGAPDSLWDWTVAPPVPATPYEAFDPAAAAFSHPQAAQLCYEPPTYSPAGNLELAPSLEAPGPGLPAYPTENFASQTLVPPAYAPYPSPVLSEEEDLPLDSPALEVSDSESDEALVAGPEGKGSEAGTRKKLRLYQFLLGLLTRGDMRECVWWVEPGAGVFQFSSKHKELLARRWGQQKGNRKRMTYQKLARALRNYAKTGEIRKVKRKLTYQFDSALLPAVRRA
Chain of ELF4 (Q99607 whole entry): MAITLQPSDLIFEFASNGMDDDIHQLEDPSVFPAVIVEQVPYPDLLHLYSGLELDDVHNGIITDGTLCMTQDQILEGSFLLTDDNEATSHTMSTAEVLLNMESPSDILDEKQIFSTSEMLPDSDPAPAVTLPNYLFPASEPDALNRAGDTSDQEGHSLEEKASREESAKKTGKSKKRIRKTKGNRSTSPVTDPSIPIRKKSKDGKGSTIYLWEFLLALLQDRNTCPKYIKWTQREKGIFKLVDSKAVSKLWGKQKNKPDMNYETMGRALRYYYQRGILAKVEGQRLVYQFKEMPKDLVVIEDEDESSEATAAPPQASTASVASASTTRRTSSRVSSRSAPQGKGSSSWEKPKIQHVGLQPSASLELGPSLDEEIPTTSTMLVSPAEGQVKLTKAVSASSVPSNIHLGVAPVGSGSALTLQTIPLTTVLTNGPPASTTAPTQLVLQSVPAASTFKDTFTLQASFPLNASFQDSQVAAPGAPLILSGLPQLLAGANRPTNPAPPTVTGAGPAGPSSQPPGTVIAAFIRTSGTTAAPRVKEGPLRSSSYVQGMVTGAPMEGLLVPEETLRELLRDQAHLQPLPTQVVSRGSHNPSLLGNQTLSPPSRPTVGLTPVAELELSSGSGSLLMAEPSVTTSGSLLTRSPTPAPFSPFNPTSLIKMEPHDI
Chain of ELF1 (P32519 whole entry): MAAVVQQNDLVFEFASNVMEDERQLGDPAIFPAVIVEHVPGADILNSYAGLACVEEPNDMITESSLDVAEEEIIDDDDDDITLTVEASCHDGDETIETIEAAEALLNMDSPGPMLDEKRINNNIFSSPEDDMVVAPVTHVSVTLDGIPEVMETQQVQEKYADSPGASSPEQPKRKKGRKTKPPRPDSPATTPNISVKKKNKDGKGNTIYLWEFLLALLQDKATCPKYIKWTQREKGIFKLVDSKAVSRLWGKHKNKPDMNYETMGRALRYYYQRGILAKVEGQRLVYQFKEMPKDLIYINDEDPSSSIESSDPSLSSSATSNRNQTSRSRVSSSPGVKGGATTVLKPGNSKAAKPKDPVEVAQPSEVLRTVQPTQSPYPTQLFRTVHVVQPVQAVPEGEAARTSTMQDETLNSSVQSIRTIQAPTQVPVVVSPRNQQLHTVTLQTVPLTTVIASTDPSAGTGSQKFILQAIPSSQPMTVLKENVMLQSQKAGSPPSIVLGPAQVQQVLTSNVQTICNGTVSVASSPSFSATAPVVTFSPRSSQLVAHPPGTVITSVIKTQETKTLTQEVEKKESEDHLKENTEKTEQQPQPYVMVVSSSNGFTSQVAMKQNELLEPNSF

As for GGTTTC, the binding signal with FLI1 is 1.53 fold enrichment (6-mer frequency, TF over GST control); in the experiment with ELK1 it was 1.39 fold enrichment (6-mer frequency, TF over GST control); in the experiment with GABPA, 1.54 fold enrichment (6-mer frequency, TF over GST control); with ERG, 1.6 fold enrichment (6-mer frequency, TF over GST control); with ELF1, 1.54 fold enrichment (6-mer frequency, TF over GST control); with EHF, 1.51 fold enrichment (6-mer frequency, TF over GST control). Also, the binding signal with SPI1 was 1.6 fold enrichment (6-mer frequency, TF over GST control); with SPIB, 1.52 fold enrichment (6-mer frequency, TF over GST control); with ELK3, 1.62 fold enrichment (6-mer frequency, TF over GST control); with FEV it was 1.55 fold enrichment (6-mer frequency, TF over GST control); in the experiment with ETV5, 1.61 fold enrichment (6-mer frequency, TF over GST control); in the experiment with HSF1, 1.16 fold enrichment (6-mer frequency, TF over GST control). Besides, the binding signal with SPIC was 1.5 fold enrichment (6-mer frequency, TF over GST control); with ELF4, 1.49 fold enrichment (6-mer frequency, TF over GST control); with ELK4, 1.36 fold enrichment (6-mer frequency, TF over GST control); with ETV2, 1.43 fold enrichment (6-mer frequency, TF over GST control); with ELF3 it was 1.31 fold enrichment (6-mer frequency, TF over GST control); with ETV1, 1.64 fold enrichment (6-mer frequency, TF over GST control).
